Outcome and AC50 data for 40 compounds are collected here from PubChem BioAssay (EPA / NIEHS).

Values joined by “and” are separate entries in the source; they are usually repeats but may differ in a detail not shown here. Equal entries are not always repeated. Active and inactive are the calls of the source. Rule for the calls: active = hit-call score of the fitted dose curve at least 0.9, where 1 is the maximum; inactive = score below 0.9.

The nature of this test: BSK_3C_Proliferation: Cell Proliferation Assessment in the BioMAP Diversity Plus: 3C Assay (AID 2283006).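 For AC50: potency may reflect either rise or fall in cell number versus DMSO.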 The conditions noted are these: primary human endothelial cells (HUVEC). The method, then:
BSK_3C is a cell-based, multiplexed-readout assay that uses umbilical vein endothelium, a human vascular primary cell, with measurements taken at 24 hours after chemical dosing in a 96-well plate.BSK_3C_Proliferation is an assay component measured in the BSK_3C assay. It measures 0.1% sulforhodamine related to cell proliferation using Sulforhodamine staining technology.Data from the assay component BSK_3C_Proliferation was analyzed into 1 assay endpoint. This assay endpoint, BSK_3C_Proliferation, was analyzed with bidirectional fitting relative to DMSO as the negative control and baseline of activity. Using a type of viability reporter, measures of total protein for gain or loss-of-signal activity can be used to understand the viability at the cellular-level. Furthermore, this assay endpoint can be referred to as a secondary readout, because this assay has produced multiple assay endpoints where this one serves a viability function. To generalize the intended target to other relatable targets, this assay endpoint is annotated to the cell cycle intended target family, where the subfamily is proliferation.
The levels of cell surface (or secreted, indicated by the prefix "s") biomarker endpoints were measured by ELISA. Overt cytotoxicity to cells in confluent adherent cultures (all systems other than the BT system) was assessed by measuring total protein levels using sulforhodamine B (SRB) staining in parallel cultures at the time of biomarker measurements, indicated as SRB endpoints. For proliferation assays for adherent cell types, individual cell types are cultured at sub-confluence and relative cell numbers quantified by SRB staining at time points optimized for each system (48 h: 3C and CASM3C systems; 72 h: BT and HDF3CGF systems; 96 h: SAg system). SRB was performed by staining cells with 0.1% SRB after fixation with 10% TCA and reading wells at 560 nm.Viability and proliferation of PBMC (T cells) was quantified by Alamar Blue reduction for the SAg and BT systems. For PBMC viability (referred to as PBMC Cytotoxicity within the assay endpoint names), cells were plated (75,000/well in a 96-well plate) and then chemical samples added for 1 h before addition of activators, SEB and TSST-1 (20 ng/mL final concentration each). Cells were incubated for 90 h. Then, Alamar Blue (20 uL/well) (Invitrogen, Cat DAL1100) was added for 6 h, and the plates were read with a fluorescence microplate reader at 546/580 nm (excitation/emission). For PBMC proliferation, cells were plated and activated as above but incubated for only 16 h prior to addition of Alamar Blue. Plates were read after 6 h.
Consider `Nc1ccc([N+](=O)[O-])cc1`, for which the outcome was inactive.

Regarding `Cc1cccc(N)c1N`, the result was inactive.

As for `CN(C)C(=O)Nc1ccc(Cl)cc1`, the result was inactive.

In the case of `CCOC(=O)[C@]1(c2ccccc2)Oc2ccccc2[C@@H]1N`, the AC50 (in general, the midpoint of the concentration-response curve, whichever way the signal moves) was 30.9 µM (active).

For the compound `Cc1ccc(N)c(N)c1`, the AC50 is 2.11 µM (active).

For the compound `Cc1ccc(N)cc1`, the outcome was inactive.

Take `N#CC(Br)Br`: the result was inactive.

Regarding `ClCCOCCCl`, the outcome was inactive.

Consider `O=[N+]([O-])c1ccc(Oc2ccc(Cl)cc2Cl)cc1`, for which the AC50 is 32.4 µM (active).

Take `Oc1ccccc1Cl`: the result was inactive.

In the case of `Cc1cc(N=Nc2ccccc2C)ccc1N`, the AC50 is 13 µM (active).

As for `Clc1ccccc1Cl`, the outcome was inactive.

Take `CN(C)c1ccccc1`: the outcome was inactive.

For the compound `ClC1=C(Cl)C2(Cl)C3C(Cl)C=CC3C1(Cl)C2(Cl)Cl` (stereo not given), the AC50 was 7.84 µM (active).

Take `CCNS(=O)(=O)C(F)(F)C(F)(F)C(F)(F)C(F)(F)C(F)(F)C(F)(F)C(F)(F)C(F)(F)F`: the AC50 was 19.3 µM (active) and 46 µM (active) and 43.2 µM (active).

As to `CC(C)(O)c1cnn2c(-c3ccc(F)c(-c4c(F)cccc4C#N)c3)cnc2n1`, the AC50 was 33.8 µM (active).

For `O=C(Oc1ccc(Br)cc1)N1CCN2CCC1CC2`, the result was inactive.

Consider `O=[N+]([O-])C(Br)(CO)CO`, for which the AC50 was 5.94 µM (active).

Consider `COC(=O)c1ccccc1N`, for which the result was inactive.

With `O=P(OCCCl)(OCCCl)OCCCl`, the result was inactive.

For `CCCCCCCCOC(=O)c1ccc(C(=O)OCCCCCCCC)c(C(=O)OCCCCCCCC)c1`, the result was inactive.

Turning to `Clc1ccc(C(c2ccc(Cl)cc2)C(Cl)Cl)cc1`, the AC50 is 15.3 µM (active).

Regarding `CCCCC(CC)COC(=O)c1ccc(C(=O)OCC(CC)CCCC)c(C(=O)OCC(CC)CCCC)c1` (stereo not given), the outcome was inactive.

Turning to `C[C@]12C=CC3=C4CCC(=O)C=C4CC[C@H]3[C@@H]1CC[C@@H]2O`, the AC50 was 6.61 µM (active).

Regarding `CCN(CC)N=O`, the outcome was inactive.

For the compound `Cc1ccc(N=C=O)cc1N=C=O`, the AC50 was 13.9 µM (active).

In the case of `CC(C)(C)C(O)(CCc1ccc(Cl)cc1)Cn1cncn1` (stereo not given), the result was inactive.

As for `O=C(N[C@H](c1ccccc1)[C@@H]1CN2CCC1CC2)c1c(Cl)ccc(C(F)(F)F)c1Cl`, the AC50 is 29.7 µM (active).

Turning to `CCCCCOC(=O)c1ccccc1C(=O)OCCCCC`, the AC50 is 19.1 µM (active).

Consider `CC(C)(C)OOC(=O)c1ccccc1`, for which the outcome was inactive.

Consider `Nc1ccc(Cl)cc1N`, for which the result was inactive.

Turning to `C1=Cc2cccc3cccc1c23`, the outcome was inactive.

For the compound `c1ccc2c(c1)oc1ccccc12`, the result was inactive.

As for `[As]#[In]`, the result was inactive.

As to `O=C(Nc1ccccc1)c1ccccc1I`, the result was inactive.

For `Cc1ccc([N+](=O)[O-])cc1`, the outcome was inactive.

Turning to `CCC[CH2][Sn]([Cl])([CH2]CCC)[CH2]CCC`, the AC50 is 0.148 µM (active).

As for `ClC1=C(Cl)[C@]2(Cl)[C@H]3[C@H]([C@@H]4C=C[C@H]3C4)[C@@]1(Cl)C2(Cl)Cl`, the AC50 is 12.2 µM (active).

`CCC12COCN1COC2`: the result was inactive.

Turning to `CCN(CC)CCO`, the result was inactive.
